Molecules are shown by their SMILES. “And” between values parts separate entries of the source, which are not always exact repeats. Equal values may be shown once. Records with an inconclusive call do not appear. The source made the active and inactive calls. Unless noted, the call rests on the fitted dose curve; in most records, active means well fitted curve in the direction sought with a large enough effect; inconclusive means small, poorly fitted or top-dose-only effect, or another doubt; inactive means no such curve, though single readings can be large; an effect the other way counts as inactive or inconclusive. *1 amine or outer side, *2 acyl side, *3 side chain or, on linkers, in order; H or OH if unused. Where a SMILES comes first, the peptide text is derived from it. Non-standard residues stand in square brackets, D forms with d. Residues, ends and D or L forms follow the SMILES beside them. Bridges are numbered along the chain shown (N, C = ends). Roman numbers before positions name the chains, in order. [ ]: non-standard residue; d: D form. ξ: configuration not given here. Actinocin(9to1) = Cc1c2oc3c(C)ccc(C(=O)[*:1])c3nc-2c(C(=O)[*:2])c(N)c1=O; Orn = NCCC[C@H](N)C(=O)O; ξNMeV = CNC(C(=O)O)C(C)C; ξV = CC(C)C(N)C(=O)O; Sar = CNCC(=O)O

The nature of assay [1]: qHTS Assay for Identifying Gametocytocidal Compounds (AID 743244). Further: potency means the concentration at half of the fitted maximal effect.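 On max response: on the % scale 0 is the no-effect control and ±100 the full control effect; actives lower the fluorescent signal which means gametocytes are killed.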 Conditions: P. falciparum 3D7 stage III-V gametocytes, alamarBlue, 72 h; max response: stronger effect = lower value. In short, it runs like this:
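Using 20,000 stage III–V 3D7 gametocytes per well, compounds were incubated 72 h under 37 °C/5% CO2. Viability was then assessed by 24 h alamarBlue reduction, measured fluorometrically at 525/598 nm.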
(In qHTS, concentration-response curves come from the screen itself.)

Assay [2] in a line: qHTS profiling for inhibitors of Plasmodium falciparum (3D7) proliferation (AID 743322; call rule not given here;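 further: infected erythrocytes exposed to compound for 72 h before lysis; 100% = DMSO vehicle wells and 0% = 0.29 µM artemisinin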). The note with it: P. falciparum 3D7 proliferation; at 28.7 µM (top of the series) unless noted. In short, it runs like this: (§1)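 Parasite DNA was quantified by SYBR Green I fluorescence (ex 485, em 535 nm) after overnight lysis in saponin/Triton buffer at room temperature. Cultures at 0.3% parasitemia and 2.5% hematocrit were first exposed to compound for 72 h at 37 C; signals were normalised to artemisinin (0.29 uM) and vehicle wells.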

The nature of assay [3]: qHTS profiling for inhibitors of Plasmodium falciparum (DD2) proliferation (AID 743323; call rule not given here). Conditions: lower = more inhibition; at 28.7 µM (top of the series) unless noted. In short, it runs like this:
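SYBR Green fluorescence (ex 485, em 535 nm) of lysed cultures gives parasite DNA content; wells normalized to artemisinin (0.29 uM) and DMSO controls. Infected red cells: 0.3% parasitemia, 2.5% hematocrit, 72 h, 37 C.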

The nature of assay [4]: qHTS profiling for inhibitors of Plasmodium falciparum (HB3) proliferation (AID 743324).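 Further: 100% = DMSO vehicle wells and 0% = artemisinin-treated control wells.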 Conditions: Plasmodium falciparum HB3 blood-stage proliferation; at 28.7 µM (top of the series) unless noted. In short, it runs like this: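 SYBR Green fluorescence (485 ex/535 em) of lysed cultures, incubated overnight at room temperature in the dark, quantifies parasite DNA. Infected erythrocytes at 0.3% parasitemia and 2.5% hematocrit were exposed 72 h; values normalized to DMSO and 0.29 uM artemisinin controls.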

A short description of assay [5]: qHTS profiling of the MIPE4 collection as inhibitors of Plasmodium falciparum (3D7) proliferation (AID 743344; call rule not given here;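 further: scaled between DMSO vehicle wells and 0.29 µM artemisinin as full inhibition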). Conditions: P. falciparum 3D7 in erythrocytes, SYBR Green DNA fluorescence, 72 h; at 28.5 µM (top of the series) unless noted. Put shortly:
as §1

Assay [6] in a line: qHTS profiling of the MIPE4 collection as inhibitors of Plasmodium falciparum (DD2) proliferation (AID 743345; call rule not given here). The note with it: P. falciparum Dd2 in erythrocytes, SYBR Green DNA, 72 h; at 28.5 µM (top of the series) unless noted. In short, it runs like this:
as §1

Assay [7] is described as follows: qHTS profiling of the MIPE4 collection as inhibitors of Plasmodium falciparum (DD2) proliferation (Rep 2) (AID 743346; call rule not given here). Conditions: P. falciparum Dd2 in erythrocytes, SYBR Green DNA, 72 h; at 28.5 µM (top of the series) unless noted. In short, it runs like this:
as §1

Assay [8] can be described thus: qHTS profiling of the MIPE4 collection as inhibitors of Plasmodium falciparum (HB3) proliferation (AID 743347; call rule not given here;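 further: plate controls were DMSO vehicle wells for no effect and artemisinin wells for full effect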). The note with it: P. falciparum HB3 in erythrocytes, SYBR Green DNA, 72 h; at 28.5 µM (top of the series) unless noted. In short, it runs like this: as §1
Assay [9] in a line: qHTS assay for cell viability of HEK293 cells (AID 743288). Further: on the % scale 0 is the no-effect control and ±100 the full control effect; nearly all actives have a fitted effect of over 50% in size. Conditions: ATP luminescence (CellTiter-Glo), 18 h, stronger effect = lower value. Put shortly:
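Steps: plate 2,000 parental HEK293 cells per well; incubate ≥5 h, 37 C; add compounds in DMSO; incubate 18 h, 37 C; add CellTiter-Glo; wait 30 min at room temperature; read luminescence.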

A short description of assay [10]: qHTS assay for cell viability of the p53RE-bla HCT-116 cell line (AID 743292). Further: on the % scale 0 is the no-effect control and ±100 the full control effect; nearly all actives have a fitted effect of over 55% in size. In short, it runs like this:
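Luminescent ATP quantitation (CellTiter-Glo) served as the viability read-out; reagent was added after 16 h compound exposure at 37 C and read after 30 min at room temperature. Cells: p53RE-bla HCT-116, 4,000 per well.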

On to `CC(NC(=O)Cc1cc(F)cc(F)c1)C(=O)NC(C(=O)OC(C)(C)C)c1ccccc1` (stereo not given), for which the max response in assay [1] was 8.47% (inactive). The remaining parasite growth % (stronger effect = lower value) in assay [2] is 103%. In addition, the activity, percent of control in assay [3] was 97.7%. For the same molecule, the remaining proliferation (% of control), lower = more inhibition in assay [4] came to 104%.
Take `O=c1cc(C2=CC=CC3Sc4ccccc4SC23)oc(N2CCOCC2)c1` (stereo not given): in assay [1], the max response was -19.3% (inactive). Also, the remaining parasite growth % (stronger effect = lower value) in assay [2] worked out at 90.9%. For the same molecule, the activity, percent of control in assay [3] is 88.7%. Besides, in [4], the remaining proliferation (% of control), lower = more inhibition is 76.5%.
Take `CC(C)C[C@@H]1NC(=O)[C@H](CCCN)NC(=O)[C@H](C(C)C)NC(=O)[C@@H]2CCCN2C(=O)[C@@H](Cc2ccccc2)NC(=O)[C@H](CC(C)C)NC(=O)[C@H](CCCN)NC(=O)[C@H](C(C)C)NC(=O)[C@@H]2CCCN2C(=O)[C@@H](Cc2ccccc2)NC1=O` (cyclo(V[Orn]L[dF]PV[Orn]L[dF]P)): the Potency in assay [1] was 2240 nM (active). The remaining parasite growth % (stronger effect = lower value) in assay [2] is -2.61%. In assay [3], the activity, percent of control was -0.499%. In assay [4], the remaining proliferation (% of control), lower = more inhibition is -1.03%. The parasite growth, % of DMSO control in assay [5] was determined as 6.95%. Also, the parasite growth remaining, % of DMSO control (lower = more inhibition) in assay [6] came to 5.43%. In addition, in assay [7], the parasite growth, % of control (lower = inhibition) was determined as 6.21%. Moreover, the growth, % of control in [8] turned out to be 4.03%.
In the case of `Cc1nnc(C(C)C)n1C1CC2CCC(C1)N2CC[C@H](NC(=O)C1CCC(F)(F)CC1)c1ccccc1` (stereo not given in full), the max response in assay [1] is 3.23% (inactive). In addition, the remaining parasite growth % (stronger effect = lower value) in assay [2] is 111%. For the same molecule, in [3], the activity, percent of control stood at 102%. Also, the remaining proliferation (% of control), lower = more inhibition in [4] was 96.7%.
For `CN1CCC(CN2c3ccccc3Sc3ccccc32)C1` (stereo not given), the remaining parasite growth % (stronger effect = lower value) in assay [2] amounted to 32.6%. In assay [3], the activity, percent of control is 26.9%. For the same molecule, the remaining proliferation (% of control), lower = more inhibition in [4] was determined as 21.8%.
Regarding `CC1=C2[C@@H]([C@H](C)CC[C@H]2/C=C(\C)C(=O)O)[C@H](O)C1`, in assay [9], the max response is -12% (inactive). For the same molecule, in assay [10], the call was inactive.
Regarding `O=C(O)CN(CCN(CC(=O)O)CC(=O)O)CC(=O)O`, the max response in assay [9] was -9.23% (inactive) and -6.76% (inactive). Further, the call in assay [10] was inactive.
In the case of `O=C(O)CC/C=C\CC[C@H]1[C@@H](N2CCCCC2)[C@@H](O)C[C@@H]1OCc1ccc(-c2ccccc2)cc1`, the max response in assay [1] is 3.93% (inactive). Besides, the remaining parasite growth % (stronger effect = lower value) in [2] was 58.6%. Further, the activity, percent of control in assay [3] stood at 86.9%. In addition, the remaining proliferation (% of control), lower = more inhibition in [4] was 76.1%.
On to `CC(O)CO` (stereo not given), for which the max response is 5.22% (inactive) in assay [1]; 4.22% (inactive) and 2.43% (inactive) in assay [9]. Besides, in assay [10], the call was inactive.
On to `CC(C)N=c1cc2n(-c3ccc(Cl)cc3)c3ccccc3nc-2cc1Nc1ccc(Cl)cc1`, for which the parasite growth, % of DMSO control in assay [5] amounted to 10.9%. In addition, the parasite growth remaining, % of DMSO control (lower = more inhibition) in assay [6] was determined as 7.22%. In [7], the parasite growth, % of control (lower = inhibition) turned out to be 166%. Also, in assay [8], the growth, % of control is 47.5%.
Consider `C[C@@H]1CCC2[C@@H](C)[C@@H](O)O[C@@H]3O[C@@]4(C)CC[C@@H]1[C@@]23OO4` (stereo not given in full), for which, in assay [1], the Potency was 46.9 nM (active). In addition, the remaining parasite growth % (stronger effect = lower value) in assay [2] was -0.537%. The activity, percent of control in [3] is -0.207%. Moreover, the remaining proliferation (% of control), lower = more inhibition in [4] was -0.144%. In [5], this molecule registered a parasite growth, % of DMSO control of 5.03%. In addition, in assay [6], the parasite growth remaining, % of DMSO control (lower = more inhibition) amounted to 6.44%. In [7], the parasite growth, % of control (lower = inhibition) was determined as 10.6%. Besides, in assay [8], the growth, % of control was 6.11%.
Turning to `NC(=O)Nc1cc(-c2ccc(CN3CCOCC3)c(F)c2)sc1C(=O)N[C@H]1CCCNC1`, the Potency in assay [1] is 18700 nM (active). Besides, in [2], the remaining parasite growth % (stronger effect = lower value) stood at 3.88%. Moreover, the activity, percent of control in assay [3] was 1.39%. In assay [4], the remaining proliferation (% of control), lower = more inhibition turned out to be 2.42%.
Regarding `Cc1c2oc3c(C)ccc(C(=O)N[C@@H]4C(=O)NC(C(C)C)C(=O)N5CCC[C@H]5C(=O)N(C)CC(=O)N(C)C(C(C)C)C(=O)O[C@@H]4C)c3nc-2c(C(=O)N[C@@H]2C(=O)NC(C(C)C)C(=O)N3CCC[C@H]3C(=O)N(C)CC(=O)N(C)C(C(C)C)C(=O)O[C@@H]2C)c(N)c1=O` (stereo not given in full) (I: T[ξV]P[Sar][ξNMeV] / II: T[ξV]P[Sar][ξNMeV]; ester I:1-I:C, II:1-II:C; linker I:N-II:N via Actinocin(9to1)), the Potency in assay [1] is 13.2 nM (active). In addition, the remaining parasite growth % (stronger effect = lower value) in assay [2] was -2.78%. For the same molecule, the activity, percent of control in [3] was -1.83%. The remaining proliferation (% of control), lower = more inhibition in [4] is -2.59%.
For the molecule `CCCCCCCC/C=C\CCCCCCCC(=O)O`, the max response was 5.58% (inactive) in assay [1]; -8.54% (inactive) and -13.9% (inactive) in assay [9]. For the same molecule, the outcome in assay [10] was inactive.
With `O=C(O)CCC(=O)C(=O)O`, the max response was 11.5% (inactive) in assay [1] and 2.53% (inactive) in assay [9]. Further, the molecule was classed as inactive in [10].
The corresponding values for `C[C@H]1C[C@H]2[C@@H]3CCC4=CC(=O)C=C[C@]4(C)[C@@]3(F)[C@@H](O)C[C@]2(C)[C@@]1(O)C(=O)CO` are -4.91% (inactive), -14.2% (inactive) and “inactive”.
In the case of `C[C@@H]1CCN(C(=O)CC#N)C[C@@H]1N(C)c1ncnc2[nH]ccc12`, the max response in assay [1] was 9.63% (inactive). Besides, in [2], the remaining parasite growth % (stronger effect = lower value) amounted to 95.6%. The activity, percent of control in [3] was found to be 99.8%. In assay [5], this molecule gave a parasite growth, % of DMSO control of 84%. The parasite growth remaining, % of DMSO control (lower = more inhibition) in assay [6] was 103%. For the same molecule, in assay [7], the parasite growth, % of control (lower = inhibition) was 78.4%. Further, in [8], the growth, % of control came out at 96.8%.

These data come from PubChem BioAssay (NCATS).
